Compound activity from PubChem BioAssay.
D1 potentiator: human D1 dopamine receptor positive modulation; potentiation, % at 10 µM; HEK293 TREx D1 cells, calcium flux, dopamine EC20 potentiation; P21728; AID 504651; 360,000 compounds, 0.036% hits; in the data active = potentiation above about 30%; note: 0% is about no effect
Target sequence (P21728 whole entry, looked up): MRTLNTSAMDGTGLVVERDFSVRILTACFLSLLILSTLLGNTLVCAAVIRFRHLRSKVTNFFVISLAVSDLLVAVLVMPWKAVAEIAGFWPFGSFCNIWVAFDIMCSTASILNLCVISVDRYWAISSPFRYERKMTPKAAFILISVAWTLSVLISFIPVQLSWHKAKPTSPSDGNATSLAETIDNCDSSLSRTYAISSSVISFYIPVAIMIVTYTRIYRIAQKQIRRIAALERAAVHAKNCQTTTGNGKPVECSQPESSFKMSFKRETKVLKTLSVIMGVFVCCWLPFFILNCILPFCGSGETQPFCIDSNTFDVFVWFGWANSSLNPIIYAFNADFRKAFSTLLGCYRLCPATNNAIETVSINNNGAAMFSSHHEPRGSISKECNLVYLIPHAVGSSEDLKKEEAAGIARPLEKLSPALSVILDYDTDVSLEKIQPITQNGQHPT
D1 antag: human D1 dopamine receptor antagonism; P21728; HEK293 TREx D1 cells, calcium flux, dopamine EC80; hits give low values; activity change, negative = inhibition, % at 10 µM; 360,000 compounds, 3.2% hits; AID 504652; in the data active = activity change below about -30%; note: % is set by controls: 0 for no effect and ±100 for the full control effect
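Antagonism measured as reduced calcium response to an EC80 dopamine addition following 180 s compound pre-read; cells were inducible HEK293 Trex D1 plated overnight at 30 C, read kinetically at 1 cycle/sec.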
D1 ag: agonists of human D1 dopamine receptor; 360,000 compounds, 1% hits; activation, % at 2 µM; HEK293 T-REx D1 cells, calcium flux, agonist mode; AID 504660; in the data active = activation above about 30%; note: 0% is about no effect
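Inducible HEK293 T-REx D1 cells, force-coupled to calcium signalling, were plated at 4000 cells/well with tetracycline and held overnight at 30 C. After no-wash calcium dye loading, compound-evoked calcium rise over 180 s flagged agonists.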
GRP78 ERSR act: ER stress response induction in glioma. 420,000 compounds, 0.02% hits. U87-MG GRP78 promoter luciferase reporter, 16 h. AID 602332. Potency, µM, inactives show top-dose activation, usual class: activators; note: potency is the fitted concentration of half-maximal effect; series mostly up to about 76 µM; % of control where 0% means no effect; nearly all actives have a fitted effect of over 35% in size
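Stably transfected U87-MG human glioma cells carrying a GRP78-based luminescent sensor were seeded at 1000 cells/well, pin-dosed with compounds and incubated 16 h. Luciferase reagent was then added, and end-point luminescence was read after 10 min at room temperature.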
TRHR enhancer-1: TRH receptor (human) allosteric enhancement | P34981 | TRHR cells, fluo-8 calcium fluorescence, EC20 TRH enhancement | enhancement, % at 2 µM | 360,000 compounds, 0.66% hits; in the data active = enhancement above about 30%; note: 0% is about no effect
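TRHR-expressing cells loaded with fluo-8 calcium dye were read kinetically (ex 480/em 530) during compound addition, then stimulated with an EC20 of TRH (10 nM final). Enhancement of the Gq-mediated intracellular calcium response was scored.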
TRHR agonist-1: activates the human TRH receptor; activation, % at 2 µM; P34981; TRHR cells, calcium flux fluo-8, FDSS agonist mode; AID 493084; 360,000 compounds, 0.18% hits; in the data active = activation above about 30%; note: 0% is about no effect
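Read-out: compound-evoked intracellular calcium rise in TRHR cells, fluo-8 dye, kinetic FDSS fluorescence at 1 s/cycle following a 10-cycle baseline. Cells cultured overnight before dye loading (30 min–1.5 h, RT).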
TRHR enhancer-2: confirmation of human TRH receptor allosteric enhancers; shares compounds with TRHR enhancer-1; TRH receptor cell assay, enhancer confirmation qHTS; activity change, negative = inhibition, % at 46.1 µM; 970 tested, under 10 active;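 note: compound effect scored on response to added TRH at EC20 of 10 nM; 0% is about no effect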
TRHR agonist-2: human TRH receptor agonism confirmation; Potency, µM (highest dose often 46.1 µM), for the others: at the top dose activation, hits mostly activators; shares compounds with TRHR enhancer-1; 970 compounds, 8% hits; TRHR-expressing cells, agonist activation read-out; note: potency is the fitted concentration of half-maximal effect; 0% is about no effect; nearly all actives have a fitted effect of over 75% in size
* hit, by the source's call; ? = inconclusive; · = no result given; ! = repeats disagree. A selection: hits, their analogues and other compounds. The true share with any hit is near 4%. Unless noted, calls come from the whole dose curve; as a rule, active = well fitted curve in the direction sought with a large enough effect; inconclusive = small, poorly fitted or top-dose-only effect, or another doubt; inactive = no such curve, though single readings can be large; an effect the other way counts as inactive or inconclusive.

SMILES	D1 potentiator	D1 antag	D1 ag	GRP78 ERSR act	TRHR enhancer-1	TRHR agonist-1	TRHR enhancer-2	TRHR agonist-2
O=[N+]([O-])c1ccc(/C=C/C2=NN(c3ccccc3)C(c3ccco3)C2)o1 (configuration not stated)	0.3	-4.4	97.2*	-1.9%	-9.4	39.9*	-4.8	?
O=C(NCCN1CCCC1=O)C1CCC(=O)N(CCc2ccc(Cl)cc2)C1 (configuration not stated)	2.5	-9.7	-0.2	-2.2%	1.0	0.9	·	·
CC(=O)c1cccc(NC(=O)c2cc(-c3ccncc3)nc3ccccc23)c1	2.9	18.2	0.4	0.8%	0.6	0.6	·	·
CCCCOc1ccc(C(=O)N/C(=C/C=C/c2ccccc2)C(=O)O)cc1	8.1	-4.3	2.3	3.8%	-1.1	28.6	-6.0	0.5%
N#Cc1ccc(C(=O)Nc2cc(S(=O)(=O)N3CCOCC3)ccc2N2CCOCC2)cc1	·	·	·	-4.9%	·	·	·	·
COc1ccc(OCC(=O)NNC(=O)C(=O)Nc2ccc(C)cc2)cc1	3.2	-7.9	5.5	0.9%	0.5	-0.2	·	·
COc1ccccc1N1CCN(C(=O)CSc2nc3ccccc3nc2N2CCC(C)CC2)CC1	12.5	14.5	6.6	-3.0%	53.7*	-0.5	-4.3	-0.3%
O=C(Nc1cc(C(F)(F)F)ccc1N1CCOCC1)C1CC1	-1.3	5.0	-0.9	-3.1%	48.7*	-0.1	-9.0	-0.3%
Cc1ccc(NC(=O)CSc2nnc(COc3ccc(Cl)cc3)o2)cc1	2.4	8.0	0.1	-1.0%	1.8	-0.6	·	·
Cc1c(-n2cc(C(=O)c3ccccc3O)cc(C#N)c2=O)c(=O)n(-c2ccccc2)n1C	-11.8	-6.5	35.6*	-1.2%	-2.1	41.7*	-7.8	?
O=C1CCCN1CCCNc1ncnc2c1cnn2-c1ccc(Cl)cc1	-0.6	-13.0	8.2	-0.5%	54.4*	-0.4	-8.5	4.6%
Cn1c(=O)c2sccc2n2c(CCCC(=O)NCc3cccnc3)nnc12	-1.8	0.9	4.1	-11.8%	42.1*	0.3	-7.1	-0.6%
Cn1c(SCC(=O)NCc2ccco2)nnc1-c1ccc(S(=O)(=O)N2CCOCC2)cc1	-2.9	9.3	-0.4	-4.6%	47.4*	-0.2	-2.9	-0.5%
O=C(Cc1ccccc1)N1CCN(c2ccccc2F)CC1	16.7	-17.9	0.8	-2.6%	47.6*	-0.6	-5.4	2.1%
CC(=O)c1nnn(-c2nc(N3CCCC3)nc(N(c3ccccc3)c3ccccc3)n2)c1C	1.3	14.5	1.2	-0.7%	44.7*	0.7	-3.2	4.4%
CCn1cc(/C=C(\NC(=O)c2ccccc2F)C(=O)N2CCCC2)c2ccccc21	8.5	2.0	4.3	-8.2%	4.4	-0.7	·	·
Cc1ccccc1N1CCN(c2ccc(NC(=O)C3CCCCC3C(=O)O)cc2)CC1 (configuration not stated)	-4.8	14.0	0.9	-1.9%	41.6*	0.9	-2.7	3.7%
Cc1c(NC(=O)Cn2nc(C(=O)O)c3ccccc3c2=O)c(=O)n(-c2ccccc2)n1C	4.7	29.1	2.6	-2.1%	46.1*	0.2	-3.1	-0.8%
COc1ccc(CNC(=O)CN(C(=O)CCC(=O)Nc2ccccn2)c2cccc(C)c2)cc1	5.5	25.4	-0.2	-2.6%	44.1*	-0.4	7.2	6.3%
O=C(Nc1ccccc1C(=O)O)c1cccc(C(=O)Nc2ccccc2C(=O)O)c1	1.2	-0.6	1.1	-4.0%	0.8	-0.5	·	·
Cc1ccc(C)c(NC(=O)CSc2n[nH]c(-c3ccccn3)n2)c1	·	0.4	3.5	0.8%	-3.4	1.1	·	·
Cc1ccccc1-c1nc(CS(=O)(=O)CC(=O)NCc2ccccc2)c(C)o1	-4.8	43.1	3.3	-4.0%	-2.6	-0.1	·	·
CC(=O)c1ccc(N2CCN(C(=O)c3ccco3)CC2)c(F)c1	-1.8	3.3	20.0	5.6%	6.6	0.1	·	·
CCCCC(CC(O)COCC(C)C)C(=O)NN (configuration not stated)	-1.1	-2.0	4.1	-4.1%	1.8	0.2	·	·
O=C(Nc1ccc(C(=O)NCCCN2CCCCC2)cc1)C1=CSCCO1	-3.1	12.8	2.4	1.4%	-5.0	1.1	·	·
SMILES	D1 potentiator	D1 antag	D1 ag	GRP78 ERSR act	TRHR enhancer-1	TRHR agonist-1	TRHR enhancer-2	TRHR agonist-2
O=C(Nc1ccc(Cl)cc1)OCc1cncs1	-6.0	-29.3	20.0	7.5%	5.0	-1.0	·	·
CC(C)(C)c1ccc(S(=O)(=O)NCCN2CCOCC2)cc1	·	·	·	-4.1%	·	·	·	·
COc1ccc(Cl)cc1NC(=O)Cn1cc(C(=O)c2ccc(C)cc2)c(=O)c2ccc(C)nc21	7.0	20.1	2.9	0.2%	9.7	1.2	·	·
COc1cccc(NC(=O)CN(c2ccc(C)cc2)S(=O)(=O)c2c(C)nn(C)c2C)c1	10.8	16.2	3.9	-0.2%	-0.3	33.4*	-3.2	7.3%
CS/C(=C\[N+](=O)[O-])Nc1ccc(OC(F)(F)F)cc1	-1.0	-9.3	5.6	-5.7%	43.0*	1.5	-2.9	?
O=C(NC1CCCCCC1)c1ccc(=O)n(Cc2ccccc2)n1	-2.5	-23.7	3.9	-2.0%	54.9*	-0.1	-4.4	-0.4%
CC1CCCN(C(=O)COC(=O)CNC(=O)c2ccc(Br)cc2)C1 (configuration not stated)	-1.9	-5.7	-1.7	-3.0%	-8.1	-0.1	·	·
Cc1csc(N2CCCC2=O)n1	-5.4	-8.5	4.4	2.1%	41.4*	0.5	5.2	-0.6%
COc1ccc(OC)c(CCNC(=O)CCCc2nnc3n(C)c(=O)c4sccc4n23)c1	-4.5	0.5	-3.6	-4.9%	55.9*!	1.0	4.1	-0.7%
CCSc1ccccc1C(=O)N1CCN(c2ccccc2F)CC1	-2.5	-2.4	2.9	8.1%	41.6*	-0.1	6.2	-0.6%
CC(=O)Oc1cccc(/C=C2\C=C(c3ccc(C)cc3)OC2=O)c1	-6.4	1.9	7.0	-2.4%	-7.2	0.3	·	·
CSc1ccccc1C(=O)N1CCC(CCC(=O)NCc2ccc(F)cc2)CC1	-0.2	-4.8	11.4	-1.4%	-8.5	-2.5	·	·
Cc1ccc(/C=C/C(=O)NCCc2ccccc2)o1	-2.4	-13.1	5.9	1.2%	7.8	-0.6	·	·
COc1cccc(NC(=O)CCN2CCOCC2)c1	-2.1	13.9	0.5	-3.3%	62.5*	0.1	-2.9	6.5%
CCC1(C)Cc2c(sc3c2c(=O)n(C)c2nnc(SCCc4ccccc4)n32)CO1 (configuration not stated)	4.4	8.3	0.3	-4.7%	65.2*	0.2	-9.2	0.4%
CC(C)(C)c1ccc(OCCCC(=O)NNC(=O)c2ccccc2O)cc1	-6.7	-9.7	14.7	-5.0%	41.5*	0.0	-3.8	0.3%
